Screening results deposited in PubChem by National Center for Advancing Translational Sciences (NCATS).
FBPA coupling cs: counter-screen for Giardia aldolase inhibitors: coupling enzyme system. activity change, negative = inhibition, % at 58.2 µM, hits read low. coupling enzyme system counterscreen, AmpLite Red fluorescence. actives 0.67% (n = 290,000); in the data active = activity change below about -30%
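Coupling enzymes only (glyceraldehyde-3-phosphate) + compound, at 57.5 uM final, 10 min RT; add substrate/coupling/AmpLite Red mix, 20 min RT; fluorescence ex 525/em 598 nm. Actives flag coupling-system interference.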
IDH1 R132H inh: blocks human mutant IDH1 R132H enzyme; IDH1-R132H enzyme, NADPH consumption, diaphorase/resazurin fluorescence; Potency, µM (highest dose often 76.6 µM), for inactives: at the highest dose activity change, negative = inhibition, hits mostly inhibitors; actives 0.093% (n = 390,000); AID 602179; note: potency is the fitted concentration of half-maximal effect; nearly all actives have a fitted effect of over 65% in size
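IDH1-R132H (0.5 ug/mL dispensed) in pH 7.5 Tris buffer was preincubated 30 min with compound, then given a substrate mix of 0.016 mM NADPH and 2 mM alpha-KG for 80 min at room temperature; remaining NADPH was read by diaphorase/resazurin fluorescence.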
Eya2 phos inh: blocks the phosphatase activity of human Eya2. O00167. recombinant Eya2, OMFP fluorescence dephosphorylation (OMFP is methylfluorescein phosphate). Potency, µM (series often up to 76.9 µM), for the others: at the top dose activity, negative = inhibition, hits mostly inhibitors. actives 0.006% (n = 330,000); note: potency is the fitted concentration of half-maximal effect
Target sequence (O00167 whole entry, looked up): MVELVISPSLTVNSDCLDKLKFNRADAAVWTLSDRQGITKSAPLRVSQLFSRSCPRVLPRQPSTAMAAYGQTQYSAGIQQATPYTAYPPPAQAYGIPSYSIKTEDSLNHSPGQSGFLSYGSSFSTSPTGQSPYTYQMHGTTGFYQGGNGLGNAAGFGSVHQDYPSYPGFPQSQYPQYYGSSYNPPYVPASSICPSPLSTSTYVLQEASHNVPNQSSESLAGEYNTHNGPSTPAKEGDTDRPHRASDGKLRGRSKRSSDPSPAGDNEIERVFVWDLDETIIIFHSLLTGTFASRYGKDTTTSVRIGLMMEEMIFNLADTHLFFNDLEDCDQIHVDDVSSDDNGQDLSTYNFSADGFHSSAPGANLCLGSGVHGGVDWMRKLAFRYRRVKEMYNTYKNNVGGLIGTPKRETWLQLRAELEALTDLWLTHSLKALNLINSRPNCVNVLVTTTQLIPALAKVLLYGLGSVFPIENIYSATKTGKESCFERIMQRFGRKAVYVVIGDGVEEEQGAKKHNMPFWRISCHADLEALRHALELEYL
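Eya2 protein (added as 0.2 uM solution) was preincubated with compound for 10 min at ambient temperature in 50 mM HEPES pH 7.5, 50 mM NaCl, 5 uM MgCl2, 0.05% BSA, 1 mM DTT. OMFP (added at 50 uM) then reacted 10 min; fluorescence read at 485/525 nm.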
TrxR1 inh: inhibitors of rat thioredoxin reductase 1 | Potency, µM (top dose mostly 114 µM), for the others: at the top dose activity change, negative = inhibition, most hits filed as inhibitors | actives 1% (n = 390,000) | O89049 | AID 588453 | recombinant rTrxR1, NADPH fluorescence consumption, selenite substrate; note: potency is the fitted concentration of half-maximal effect; nearly all actives have a fitted effect of over 65% in size
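Rat TrxR1 (90 nM in the dispensed reagent) was pre-reduced with 400 uM NADPH for 5 min at room temperature, then incubated with compound for 15 min. After 400 uM selenite was added, NADPH fluorescence (Ex 340/Em 450 nm) was followed for 8 min.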
TrxR1 substrate: rat thioredoxin reductase 1 substrate activity. purified TrxR1 substrate turnover, NADPH consumption readout. actives 0.01% (n = 390,000). Potency, µM (top dose mostly 114 µM), without a hit: top-dose activity change, negative = substrate turnover; note: potency is the fitted concentration of half-maximal effect; nearly all actives have a fitted effect of over 50% in size
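Rat TrxR1, dispensed at 90 nM, was prereduced with 400 uM NADPH (final) for 5 min at ~22 deg C, then incubated with compound 15 min before 400 uM selenite. A first-read NADPH fluorescence drop versus no-compound background flagged substrates.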
Active calls of the source: *; ? = inconclusive; · = no result shown; ! = not confirmed by another sample; [ ] = dose if it differs, or a comment. Most compounds without a hit are left out; they make up all but 1.5% or so of the library. Unless noted, calls come from the whole dose curve; as a rule, active = well fitted curve in the direction sought with a large enough effect; inconclusive = small, poorly fitted or top-dose-only effect, or another doubt; inactive = no such curve, though single readings can be large; an effect the other way counts as inactive or inconclusive. % is set by controls: 0 for no effect and ±100 for the full control effect.

SMILES	FBPA coupling cs	IDH1 R132H inh	Eya2 phos inh	TrxR1 inh	TrxR1 substrate
CCCCCCCCCC[Si](C)(C)CCC(=O)N[C@@H](Cc1ccc(C)cc1)c1ccccc1	·	·	·	5%	0%
O=[N+]([O-])c1ccc(Sc2nc3ccccc3o2)c([N+](=O)[O-])c1	-8	-2%	-7%	0.63µM*	4%
CCOC(=O)C(SP(=S)(OC)OC)c1ccccc1 (centres undefined)	1	·	·	·	·
COC(=O)C1=C(c2ccc3ccccc3c2)C[C@@H]2CC[C@H]1N2C	·	2%	8%	30%[57.1 µM]	11%[57.1 µM]
CC[C@@H](CO)NC(=O)[C@H]1C=C2c3cccc4c3c(cn4C)C[C@H]2N(C)C1	-42*	·	·	?	·
CN(C)[C@@H]1C(=O)C(C(N)=O)=C(O)[C@@]2(O)C(=O)C3=C(O)c4c(O)cccc4[C@@](C)(O)C3[C@H](O)C12 (some centres undefined)	·	10%	21%	32µM*!	3%
CC(C)CCNC(=O)c1c(N)n(CC2CCCO2)c2nc3ccccc3nc12 (centres undefined)	-42*	3%	-21%	25%	94%
CCCCn1c(N)c(C(=O)NCCN2CCOCC2)c2nc3ccccc3nc21	-13	2%	11%	-5%[57.1 µM]	40%[57.1 µM]
ClC1=C(Cl)C(Cl)(C2(Cl)C(Cl)=C(Cl)C(Cl)=C2Cl)C(Cl)=C1Cl	-14	·	·	·	·
O=[N+]([O-])c1ccc(-c2[se]c3ccccc3c2I)cc1	3	·	·	·	·
Cc1cc(OC(=O)N(C)C)nn1C(=O)N(C)C	-1	·	·	·	·
C=C1CCN(C(Cc2ccccc2)C(=O)Nc2ccc(OC)cc2)S(=O)(=O)c2ccccc21 (centres undefined)	-1	·	·	61%	1%
COc1cc(C=C2C(=O)NC(=O)NC2=O)ccc1O	-3	3%	-27%	?	1%[57.1 µM]
CCN(CC)C(=O)N[C@H]1C=C2c3cccc4[nH]cc(c34)C[C@@H]2N(C)C1	-10	·	·	·	·
CN1CCc2cc3c(c4c2C1Cc1ccccc1-4)OCO3 (centres undefined)	-35*	14%	2%	11%	3%
O=C1NC(=O)N(c2ccccc2)C(=O)/C1=C\c1ccc([N+](=O)[O-])s1	-12	0%	3%	56µM*	-19%
C/C1=C/C(=O)O[C@@H]2C[C@@H](CC[C@H](C)/C=C\CC1)O[C@@](O)(C1CSC(=O)N1)C2 (some centres undefined)	-1	·	·	·	·
Cn1cccc1/C=C1/C(=O)NC(=O)N(Cc2ccc(F)cc2)C1=O	1	-1%	12%	?	-6%
CN1C(=O)N(C)C(=O)C2(Sc3ccccc3C2=O)C1=O	-4	6%	-5%[15.4 µM]	28µM*	3%
C=C(C)[C@@]12OC3(c4ccccc4)O[C@@H]1[C@@H]1[C@@H]4O[C@]4(CO)[C@@H](O)[C@]4(O)C(=O)C(C)=C[C@H]4[C@@]1(O3)[C@H](C)[C@H]2OC(=O)/C=C/C=C/c1ccccc1	-7	·	·	·	·
O=C1NC(=O)C(=Cc2ccc(-c3ccccc3[N+](=O)[O-])o2)C(=O)N1	1	17%	-3%	0%[57.1 µM]	5%[57.1 µM]
O=C(Cc1ccc(N(CCCl)CCCl)cc1)NC(Cc1ccc(Cl)cc1)C(=O)O (centres undefined)	2	1%	-14%	40µM*	4%
CCCCC/C=C\C/C=C\C/C=C\CCCCC(=O)NCCc1ccc(O)c(O)c1	3	·	·	·	·
O=C(O)c1ccc2c(c1)C1C(Cl)C(Sc3ccccc3[N+](=O)[O-])CC1C(c1cccc([N+](=O)[O-])c1)N2 (centres undefined)	2	?	-3%	-56%	8%[57.1 µM]
C[C@@H](CO)NC(=O)[C@@H]1C=C2c3cccc4[nH]cc(c34)C[C@H]2N(C)C1	-18	·	·	·	·
SMILES	FBPA coupling cs	IDH1 R132H inh	Eya2 phos inh	TrxR1 inh	TrxR1 substrate
CCOC(=O)CSCCOc1ccc(C=C2C(=O)NC(=O)NC2=O)cc1OC	1	-17%	10%	?	-10%[57.1 µM]
CON(C)C(=O)Nc1ccc(Br)c(Cl)c1	-1	·	·	·	·
CCN1C(=O)C(=C2C=C(C)OC(C)=C2)C(=O)N(CC)C1=S	0	1%	1%	16%	6%
CNC(=O)Oc1ccc(-c2cn3cc(Cl)ccc3n2)cc1	-13	11%	-3%	22µM*	39%
O=C1NC(=O)N(c2cccc(Br)c2)C(=O)/C1=C/c1ccsc1	-6	11%	0%	45µM*	4%
CCOC(=O)C1=CC(=C2C(=O)N(CC)C(=S)N(CC)C2=O)c2ccccc2O1	1	-3%	14%	40µM*	-10%
CN(C)C(=S)SSC(=S)N(C)C	-45*!	30%	10%	17%	7%
COC(=O)[C@@H]1[C@@H](C(=O)OC)C2(c3ccccc3-c3ccccc32)N(c2ccc(Cl)cc2)N1C#N	-5	-18%	4%	11µM*	-3%
CCOC(=O)c1ccccc1C(=O)OCC	·	·	·	18%	8%
O=C1NC(=O)C(=Cc2ccccc2Oc2ccc(F)cc2)C(=O)N1	0	2%	0%	13µM*	-4%[57.1 µM]
Cc1ccccc1C(=O)NC(Oc1ccccc1)C(Cl)(Cl)Cl (centres undefined)	0	0%	-1%	-5%[57.1 µM]	6%[57.1 µM]
CC1=CC(=O)c2c(O)cccc2C1=O	-48*	·	·	·	·
Cc1ccc2c(c1Cl)NC(C(=O)O)C1CC(Sc3ccccc3[N+](=O)[O-])C(Cl)C21 (centres undefined)	3	-14%	-1%	?	6%[57.1 µM]
N#CC1(c2ccccc2)CCN(C2CC(=O)N(c3ccc4c(c3)OCO4)C2=O)CC1 (centres undefined)	1	2%	-7%	71µM*	5%
O=[N+]([O-])c1ccc(N2CC2)c([N+](=O)[O-])c1	·	-6%	·	1%	-14%
O=C1CCC[C@H]2[C@H]3CCCN4CCCC(=CN12)[C@@H]34	-1	·	·	·	·
Nc1c([N+](=O)[O-])ccc(Oc2ccccc2)c1Cl	-7	·	·	·	·
CC(C)(C)OC(=O)C(Br)CCBr (centres undefined)	0	·	·	·	·
CNC(=O)Oc1cccc(-c2cn3cc(OC(=O)NC)ccc3n2)c1	-6	5%	2%	?	55%
O=c1[nH]c(=S)n(C2CC2)c(O)c1/C=N/Nc1cccc2ccccc12	-53*	11%	-8%	?	-11%
CCN(CC)C(=O)c1ccc2c(c1)C1C(Cl)C(Sc3ccccc3[N+](=O)[O-])CC1C(C(=O)O)N2 (centres undefined)	-6	-3%	9%	50µM*	4%
Cc1ccccc1N1C(=O)NC(=O)/C(=C\c2cc(Br)c(N3CCOCC3)o2)C1=O	3	4%	9%	22µM*	-29%
CCCC(=O)NC(Oc1ccc(C(C)=O)cc1)C(Cl)(Cl)Cl (centres undefined)	6	-1%	0%	25µM*	2%
COc1ccc(N2C(=O)/C(=C/c3ccc(OC)c(OC)c3)C(=O)NC2=S)cc1	0	-7%	0%	13µM*	0%
